Among the data in PMC5836133, “The intracellular immune receptor Rx1 regulates the DNA-binding activity of a Golden2-like transcription factor” are binding signal values, retold here.

Over roughly 16,000 sequences, “e-score” has its median near -0.044; the highest 2% begin near 0.38. The full list was thinned out, with the highest values kept by preference.

The target in the experiment is T1, GST-NbGlk1(82-244) (Nicotiana benthamiana).
T1 chain: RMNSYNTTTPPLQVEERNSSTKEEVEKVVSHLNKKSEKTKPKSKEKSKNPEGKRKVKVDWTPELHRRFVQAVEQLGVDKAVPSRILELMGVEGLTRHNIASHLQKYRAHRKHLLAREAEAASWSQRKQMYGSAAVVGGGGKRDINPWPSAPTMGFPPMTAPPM
As to the kind of experiment: protein-binding microarray; NbGlk1 is a Golden2-like transcription factor of Nicotiana benthamiana; high values mean tight binding. Conditions: protein: recombinant; tags: GST (pTH6838); dsDNA, one strand shown.
For ATCGTGTA, the binding signal was found to be 0.262 ± 0.115 E-score.
Next, AAATAATA: 0.227 ± 0.0112 E-score.
Next, ACAGTATC: 0.304 ± 0.0326 E-score; ATTACGTG: 0.343 ± 0.0114 E-score; ATATTGCA: 0.225 ± 0.111 E-score.
Next, CAATCCGC: 0.305 ± 0.107 E-score.
Regarding AGATCTGC, the binding signal stood at 0.411 ± 0.029 E-score.
Under ATAGCGTA stands 0.266 ± 0.0123 E-score; under ATATCAAT, 0.281 ± 0.00703 E-score; under ATATCGCC, 0.333 ± 0.0165 E-score.
Regarding ATACTGTA, the binding signal was found to be 0.274 ± 0.0926 E-score.
Under AGATACGC stands 0.422 ± 0.0238 E-score; under AAGGGGAT, 0.203 ± 0.0242 E-score; under AATCCGCG, 0.396 ± 0.0375 E-score.
In the case of AAAATTAC, the binding signal stood at 0.203 ± 0.0427 E-score.
Next, AATCTGGG: 0.428 ± 0.0442 E-score; ATCGTATC: 0.36 ± 0.0262 E-score.
For the sequence AATCTCGT, the binding signal is 0.436 ± 0.0316 E-score.
Under ATCAGGAA stands 0.288 ± 0.064 E-score; under AGATCTAG, 0.349 ± 0.0106 E-score.
Under AGCGAAAT stands 0.343 ± 0.064 E-score.
Under ATTGCGCA stands 0.301 ± 0.0513 E-score; under ATCTTCGC, 0.237 ± 0.0198 E-score.
As for ACAAATCT, the binding signal was 0.374 ± 0.0338 E-score.
Next, AGATCGGA: 0.277 ± 0.0345 E-score.
Next, AAGATTCA: 0.205 ± 0.0308 E-score; AATAGATT: 0.406 ± 0.0231 E-score.
Next, CAAGATCG: 0.284 ± 0.0247 E-score.
As to ATTAGATA, the binding signal was 0.304 ± 0.0251 E-score.
Take AGGCGATC: the binding signal was 0.3174 ± 0.0029 E-score.
Under ATTACGAC stands 0.351 ± 0.0302 E-score; under CAATATCA, 0.299 ± 0.00874 E-score; under ATCCGTGA, 0.236 ± 0.116 E-score.
On to ATAATCCA, for which the binding signal is 0.354 ± 0.0347 E-score.
With ATATAGAA, the binding signal was found to be 0.254 ± 0.0436 E-score.
Under AAGATATT stands 0.393 ± 0.0518 E-score; under AGATTTGC, 0.4695 ± 0.00449 E-score.
Next, ATTTTGCA: 0.238 ± 0.0203 E-score; ATTCTCAG: 0.32 ± 0.0298 E-score; AGGATCTG: 0.337 ± 0.025 E-score.
Next, ACATATCA: 0.216 ± 0.0561 E-score; AATATCTA: 0.402 ± 0.018 E-score; AGATTACC: 0.459 ± 0.0174 E-score.
Take ACGATCTC: the binding signal stood at 0.295 ± 0.0231 E-score.
Under ATTTTTAC stands 0.313 ± 0.0485 E-score; under ATATTACG, 0.331 ± 0.0353 E-score; under ATTATCCG, 0.279 ± 0.01 E-score.
Under ACAATCAG stands 0.237 ± 0.0723 E-score; under ATTACCCC, 0.247 ± 0.0858 E-score.
On to AATCTTAA, for which the binding signal was 0.411 ± 0.0114 E-score.
Take ATCTGTTG: the binding signal was determined as 0.301 ± 0.07 E-score.
Next, AATATAAA: 0.254 ± 0.107 E-score; AGAAATCT: 0.465 ± 0.00635 E-score; AAATAGAT: 0.264 ± 0.0472 E-score.
As for ATTTATTA, the binding signal came out at 0.249 ± 0.00743 E-score.
Take ATTTCCGG: the binding signal came out at 0.295 ± 0.0475 E-score.
Under ATTTCCCA stands 0.329 ± 0.00415 E-score.
Next, ATCCAATC: 0.254 ± 0.066 E-score.
Under AATTATAA stands 0.243 ± 0.0945 E-score.
In the case of AAATATAT, the binding signal is 0.326 ± 0.0239 E-score.
Next, AATCAGGG: 0.313 ± 0.0785 E-score.
Next, ATCAGCGA: 0.229 ± 0.0488 E-score; ACATATCC: 0.214 ± 0.0275 E-score; AAATCAAC: 0.349 ± 0.0103 E-score.
Turning to AAAGAATC, the binding signal was determined as 0.432 ± 0.00665 E-score.
Under ATCCAATA stands 0.324 ± 0.0209 E-score; under AGATTTCC, 0.4969 ± 0.000664 E-score.
Next, AATCTTCC: 0.361 ± 0.0433 E-score.
Under AATCAACG stands 0.247 ± 0.00961 E-score.
As to AATCGTGC, the binding signal turned out to be 0.299 ± 0.027 E-score.
Under ATAAAATA stands 0.22 ± 0.00301 E-score; under AGGGCAAT, 0.201 ± 0.0755 E-score; under AGAATTAC, 0.23 ± 0.0195 E-score.
Next, AACGATTC: 0.214 ± 0.0649 E-score.
Next, AAATAAAT: 0.24 ± 0.102 E-score.
In the case of AAGATACG, the binding signal worked out at 0.319 ± 0.0229 E-score.
As for ATTGCGGA, the binding signal amounted to 0.359 ± 0.0313 E-score.
For ATCGGATC, the binding signal came out at 0.275 ± 0.0422 E-score.
Under AAGCAATC stands 0.386 ± 0.0251 E-score; under AAATCGTA, 0.373 ± 0.0227 E-score.
In the case of AATCTACT, the binding signal was 0.406 ± 0.0108 E-score.
As for ATTCGCTG, the binding signal was 0.298 ± 0.0414 E-score.
Under AATCGGTA stands 0.257 ± 0.0795 E-score.
Next, AATCCCTC: 0.293 ± 0.0225 E-score; ATTTGTAA: 0.266 ± 0.0497 E-score.
Under ATCTCGAC stands 0.34 ± 0.0977 E-score; under CAAAATCG, 0.386 ± 0.0304 E-score.
